Assay results published in the supplement of paper PMC10849652.
Of roughly 7,900 targets only a part is listed; those with a hit were picked by preference. About 0.6% of all pairs of compound and target were hits. Unmarked numbers belong to inactive results.

How the values were obtained:
Experiment in all cases: log2 fold change, soluble protein after heating vs DMSO (PISA); higher = thermal stabilisation; K562 cells, 10 uM, 30 min; active = over 0.2 and 3.5 SD of the protein, either way, in both replicates (recomputed)
[1] = compound: NC(=O)Nc1cc(-c2cccc(F)c2)sc1C(=O)N[C@H]1CCCNC1
In short: (§1)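 K562 cells at 2×10^6 cells/mL were treated with 10 μM compound for 30 min. Aliquots were heated for 3 min across 48°C-58°C, pooled, and extracted in PBS with 0.5% NP-40 at 4°C; soluble protein was the supernatant after 21,000xg for 90 min. Soluble protein was quantified by TMTpro 16plex LC-MS/MS with channel sums equalised, and reported as log2 fold change in thermal stability against DMSO controls, with values from duplicates.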

[2] = compound: NC(=O)c1cnc(N[C@@H]2CCCC[C@@H]2N)nc1Nc1cccc(-n2nccn2)c1
In short: as §1

[3] = compound: NC1(c2ccc(-c3nc4ccn5c(=O)[nH]nc5c4cc3-c3ccccc3)cc2)CCC1
In short: as §1

[4] = compound: NCC(=O)Nc1ccc(-n2nc(C(F)(F)F)cc2-c2ccc3c(ccc4ccccc43)c2)cc1
In short: as §1

entinostat = compound: Nc1ccccc1NC(=O)c1ccc(CNC(=O)OCc2cccnc2)cc1 [entinostat]
In short: as §1

vorinostat = compound: O=C(CCCCCCC(=O)Nc1ccccc1)NO [vorinostat]
In short: as §1

citarinostat = compound: O=C(CCCCCCNC(=O)c1cnc(N(c2ccccc2)c2ccccc2Cl)nc1)NO [citarinostat]
In short: as §1

silmitasertib = compound: O=C(O)c1ccc2c(c1)nc(Nc1cccc(Cl)c1)c1ccncc12 [silmitasertib]
In short: as §1

[5] = compound: O=C1NC(=O)C(c2cnc3ccccn23)=C1c1cn2c3c(cc(F)cc13)CN(C(=O)N1CCCCC1)CC2
In short: as §1

[6] = compound: c1cc(OCCN2CCCCC2)cc(-c2n[nH]c3ccc(-c4nnc[nH]4)cc23)c1
In short: as §1

entospletinib = compound: c1cn2cc(-c3ccc4cn[nH]c4c3)nc(Nc3ccc(N4CCOCC4)cc3)c2n1 [entospletinib]
In short: as §1

Sequence of UniProt Q12968 (Q12968 whole entry, looked up): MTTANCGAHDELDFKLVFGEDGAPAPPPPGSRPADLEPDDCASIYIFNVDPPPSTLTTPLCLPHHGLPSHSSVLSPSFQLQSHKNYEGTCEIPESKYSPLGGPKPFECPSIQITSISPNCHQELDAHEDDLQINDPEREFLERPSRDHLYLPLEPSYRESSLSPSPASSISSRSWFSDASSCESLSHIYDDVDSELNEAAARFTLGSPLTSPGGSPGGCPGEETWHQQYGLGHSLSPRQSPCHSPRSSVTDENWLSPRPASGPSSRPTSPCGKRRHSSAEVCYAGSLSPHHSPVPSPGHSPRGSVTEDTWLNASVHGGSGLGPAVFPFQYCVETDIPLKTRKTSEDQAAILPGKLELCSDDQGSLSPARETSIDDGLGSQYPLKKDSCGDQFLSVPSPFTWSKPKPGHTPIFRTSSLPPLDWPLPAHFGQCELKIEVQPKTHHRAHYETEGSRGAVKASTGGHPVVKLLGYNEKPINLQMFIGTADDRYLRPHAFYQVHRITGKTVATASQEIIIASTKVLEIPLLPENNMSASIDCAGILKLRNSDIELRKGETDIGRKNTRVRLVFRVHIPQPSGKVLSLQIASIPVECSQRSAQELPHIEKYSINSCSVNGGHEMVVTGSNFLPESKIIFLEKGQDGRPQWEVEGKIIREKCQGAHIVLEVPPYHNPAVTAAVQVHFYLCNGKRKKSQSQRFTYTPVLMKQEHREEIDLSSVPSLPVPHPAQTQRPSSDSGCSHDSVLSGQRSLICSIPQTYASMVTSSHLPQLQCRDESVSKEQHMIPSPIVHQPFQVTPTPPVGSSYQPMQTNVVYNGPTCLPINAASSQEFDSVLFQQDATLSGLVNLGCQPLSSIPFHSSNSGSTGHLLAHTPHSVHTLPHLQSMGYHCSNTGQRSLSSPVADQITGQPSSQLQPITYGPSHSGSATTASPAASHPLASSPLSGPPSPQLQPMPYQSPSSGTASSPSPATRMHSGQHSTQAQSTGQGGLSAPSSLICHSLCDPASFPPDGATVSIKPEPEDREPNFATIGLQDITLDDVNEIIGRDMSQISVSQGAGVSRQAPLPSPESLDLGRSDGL
Sequence of UniProt P55209 (P55209 whole entry, looked up): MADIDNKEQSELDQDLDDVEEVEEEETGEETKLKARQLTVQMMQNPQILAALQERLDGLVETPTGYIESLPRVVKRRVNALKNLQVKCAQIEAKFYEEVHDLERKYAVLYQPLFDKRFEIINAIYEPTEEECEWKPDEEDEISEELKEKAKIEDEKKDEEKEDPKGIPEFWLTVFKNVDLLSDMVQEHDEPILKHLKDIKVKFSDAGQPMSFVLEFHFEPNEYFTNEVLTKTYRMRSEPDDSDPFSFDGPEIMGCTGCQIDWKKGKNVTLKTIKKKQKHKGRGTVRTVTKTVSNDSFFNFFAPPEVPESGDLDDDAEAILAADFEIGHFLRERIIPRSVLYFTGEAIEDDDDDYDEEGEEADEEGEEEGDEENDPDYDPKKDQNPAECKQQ
Sequence of UniProt O75323 (O75323 whole entry, looked up): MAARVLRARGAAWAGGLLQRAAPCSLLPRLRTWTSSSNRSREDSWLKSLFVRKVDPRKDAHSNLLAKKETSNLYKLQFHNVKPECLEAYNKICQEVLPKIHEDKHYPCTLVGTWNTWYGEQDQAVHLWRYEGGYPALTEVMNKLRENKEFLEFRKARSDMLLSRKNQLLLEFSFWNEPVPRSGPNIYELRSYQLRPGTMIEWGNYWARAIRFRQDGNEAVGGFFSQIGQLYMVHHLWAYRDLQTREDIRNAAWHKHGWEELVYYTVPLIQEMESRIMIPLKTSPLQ
Sequence of UniProt P52701 (P52701 whole entry, looked up): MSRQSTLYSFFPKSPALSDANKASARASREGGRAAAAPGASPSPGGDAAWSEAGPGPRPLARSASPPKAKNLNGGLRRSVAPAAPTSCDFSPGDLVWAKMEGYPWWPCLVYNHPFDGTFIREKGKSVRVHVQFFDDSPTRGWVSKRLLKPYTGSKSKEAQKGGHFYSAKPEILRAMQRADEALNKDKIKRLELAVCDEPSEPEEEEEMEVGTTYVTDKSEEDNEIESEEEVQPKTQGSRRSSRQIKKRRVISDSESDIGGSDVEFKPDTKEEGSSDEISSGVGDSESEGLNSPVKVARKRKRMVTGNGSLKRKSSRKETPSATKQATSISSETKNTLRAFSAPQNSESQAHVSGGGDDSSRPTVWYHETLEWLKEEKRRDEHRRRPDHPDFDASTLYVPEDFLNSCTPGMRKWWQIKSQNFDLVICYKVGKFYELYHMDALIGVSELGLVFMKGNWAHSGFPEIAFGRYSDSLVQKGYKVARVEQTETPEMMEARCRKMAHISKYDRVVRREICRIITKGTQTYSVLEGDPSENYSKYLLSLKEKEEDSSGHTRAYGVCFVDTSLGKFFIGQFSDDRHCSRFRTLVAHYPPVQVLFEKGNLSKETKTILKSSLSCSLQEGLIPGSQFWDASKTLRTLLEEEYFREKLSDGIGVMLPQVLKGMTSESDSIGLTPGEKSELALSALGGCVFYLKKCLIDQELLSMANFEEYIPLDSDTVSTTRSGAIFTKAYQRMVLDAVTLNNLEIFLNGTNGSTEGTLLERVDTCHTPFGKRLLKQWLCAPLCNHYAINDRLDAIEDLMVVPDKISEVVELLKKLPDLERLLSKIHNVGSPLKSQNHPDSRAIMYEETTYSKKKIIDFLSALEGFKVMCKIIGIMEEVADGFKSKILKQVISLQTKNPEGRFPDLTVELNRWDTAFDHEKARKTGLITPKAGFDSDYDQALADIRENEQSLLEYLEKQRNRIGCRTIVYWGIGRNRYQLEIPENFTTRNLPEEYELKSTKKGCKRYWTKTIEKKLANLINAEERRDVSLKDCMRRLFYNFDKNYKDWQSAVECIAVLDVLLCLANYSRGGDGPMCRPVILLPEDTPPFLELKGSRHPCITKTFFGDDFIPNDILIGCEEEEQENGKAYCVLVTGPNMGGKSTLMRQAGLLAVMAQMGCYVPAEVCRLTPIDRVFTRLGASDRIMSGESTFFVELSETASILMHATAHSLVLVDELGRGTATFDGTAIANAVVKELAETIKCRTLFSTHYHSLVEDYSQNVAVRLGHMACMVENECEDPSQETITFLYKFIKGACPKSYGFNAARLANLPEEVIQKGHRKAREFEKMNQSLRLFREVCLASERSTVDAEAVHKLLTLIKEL
Sequence of UniProt O15118 (O15118 whole entry, looked up): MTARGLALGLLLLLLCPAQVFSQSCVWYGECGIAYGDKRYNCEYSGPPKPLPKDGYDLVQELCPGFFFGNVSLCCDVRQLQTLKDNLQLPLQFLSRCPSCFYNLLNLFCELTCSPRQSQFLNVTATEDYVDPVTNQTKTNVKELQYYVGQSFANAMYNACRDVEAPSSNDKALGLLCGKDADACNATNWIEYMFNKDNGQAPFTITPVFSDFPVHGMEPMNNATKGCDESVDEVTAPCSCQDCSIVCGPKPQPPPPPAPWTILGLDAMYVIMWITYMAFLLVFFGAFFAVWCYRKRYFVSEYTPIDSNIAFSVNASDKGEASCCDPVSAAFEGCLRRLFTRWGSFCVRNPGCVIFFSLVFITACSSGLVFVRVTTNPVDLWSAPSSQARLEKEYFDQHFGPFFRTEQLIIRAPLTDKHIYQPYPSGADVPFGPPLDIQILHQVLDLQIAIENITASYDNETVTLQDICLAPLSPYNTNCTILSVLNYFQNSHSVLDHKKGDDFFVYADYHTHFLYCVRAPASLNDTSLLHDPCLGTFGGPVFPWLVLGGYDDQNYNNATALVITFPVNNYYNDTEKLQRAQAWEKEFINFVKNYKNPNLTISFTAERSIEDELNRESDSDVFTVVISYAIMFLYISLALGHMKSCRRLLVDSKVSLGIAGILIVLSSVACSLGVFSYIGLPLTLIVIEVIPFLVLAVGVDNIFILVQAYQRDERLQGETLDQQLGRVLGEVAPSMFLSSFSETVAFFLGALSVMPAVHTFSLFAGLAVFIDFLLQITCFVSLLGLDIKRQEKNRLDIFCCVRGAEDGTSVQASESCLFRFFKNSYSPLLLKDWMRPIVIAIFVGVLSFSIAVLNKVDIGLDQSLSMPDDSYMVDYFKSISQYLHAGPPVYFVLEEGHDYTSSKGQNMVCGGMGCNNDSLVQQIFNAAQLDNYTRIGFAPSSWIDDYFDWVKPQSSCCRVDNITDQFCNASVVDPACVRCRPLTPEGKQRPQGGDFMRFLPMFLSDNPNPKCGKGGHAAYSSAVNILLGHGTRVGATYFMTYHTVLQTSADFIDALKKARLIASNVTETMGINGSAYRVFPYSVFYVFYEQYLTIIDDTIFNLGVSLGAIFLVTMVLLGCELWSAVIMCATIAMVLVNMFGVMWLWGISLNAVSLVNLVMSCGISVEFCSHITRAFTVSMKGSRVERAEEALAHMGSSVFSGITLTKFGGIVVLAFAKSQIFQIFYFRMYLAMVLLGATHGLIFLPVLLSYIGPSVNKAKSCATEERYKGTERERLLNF
Sequence of UniProt Q16621 (Q16621 whole entry, looked up): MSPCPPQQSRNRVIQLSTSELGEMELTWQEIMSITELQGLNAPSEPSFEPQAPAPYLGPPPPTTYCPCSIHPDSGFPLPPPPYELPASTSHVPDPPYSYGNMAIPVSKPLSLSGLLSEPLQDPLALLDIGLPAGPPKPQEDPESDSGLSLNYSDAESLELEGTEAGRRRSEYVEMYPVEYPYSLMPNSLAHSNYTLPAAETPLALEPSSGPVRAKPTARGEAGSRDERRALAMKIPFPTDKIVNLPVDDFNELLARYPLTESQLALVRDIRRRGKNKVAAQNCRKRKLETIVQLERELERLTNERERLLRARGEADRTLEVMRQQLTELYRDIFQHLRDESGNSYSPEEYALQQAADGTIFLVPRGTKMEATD
Sequence of UniProt P15559 (P15559 whole entry, looked up): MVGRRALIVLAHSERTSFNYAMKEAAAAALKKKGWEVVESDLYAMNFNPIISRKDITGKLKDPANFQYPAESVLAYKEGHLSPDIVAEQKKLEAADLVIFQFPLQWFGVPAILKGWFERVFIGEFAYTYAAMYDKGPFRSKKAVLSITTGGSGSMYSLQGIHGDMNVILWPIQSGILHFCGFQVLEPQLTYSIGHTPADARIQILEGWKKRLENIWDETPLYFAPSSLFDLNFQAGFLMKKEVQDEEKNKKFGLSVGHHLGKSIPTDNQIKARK

Row | Target | log2 fold change [1] | log2 fold change [2] | log2 fold change [3] | log2 fold change [4] | log2 fold change (entinostat) | log2 fold change (vorinostat) | log2 fold change (citarinostat) | log2 fold change (silmitasertib) | log2 fold change [5] | log2 fold change [6] | log2 fold change (entospletinib)
1 | NAP1L1 (UniProt P55209) | -0.084 | 0.049 | -0.01 | -0.016 | 0.02 | 0.008 | -0.01 | 0.069 | -0.038 | 0.069 | 0.028
2 | MRPS17 (UniProt Q9Y2R5) | -0.035 | 0.091 | -0.138 | -0.018 | -0.027 | 0.191 | 0.05 | -0.051 | -0.047 | 0.02 | 0.118
3 | NCAPH (UniProt Q15003) | -0.086 | -0.036 | -0.092 | -0.043 | 0.038 | 0.029 | 0.029 | 0.098 | 0 | -0.009 | 0.012
4 | MKNK1 (UniProt Q9BUB5) | 0.226 | -0.157 | -0.158 | -0.059 | -0.026 | -0.025 | 0.025 | 0.012 | 0.019 | -0.042 | 0.01
5 | OTULIN (UniProt Q96BN8) | 0.008 | -0.017 | -0.183 | -0.093 | 0.097 | 0.038 | -0.005 | 0.086 | -0.143 | -0.077 | 0.1
6 | NOSIP (UniProt Q9Y314) | 0 | -0.004 | -0.095 | -0.121 | 0.16 | 0.163 | 0.136 | 0.082 | -0.095 | 0.019 | -0.146
7 | NANS (UniProt Q9NR45) | 0.043 | -0.05 | 0.02 | -0.032 | 0.014 | 0.116 | 0.032 | -0.002 | -0.011 | 0 | 0.025
8 | MRPL50 (UniProt Q8N5N7) | 0.024 | 0.154 | 0.035 | 0.074 | 0.059 | -0.102 | 0.051 | 0.006 | -0.078 | -0.078 | -0.005
9 | NFATC3 (UniProt Q12968) | -0.15 | -0.137 | 0.034 | 0.007 | 0.107 | 0.045 | -0.101 | 0.118 | -0.267 | -0.225 | 0.153
10 | NPC1 (UniProt O15118) | 0.002 | 0.039 | -0.196 | -0.017 | -0.049 | 0.004 | 0.017 | 0.031 | 0.027 | -0.106 | 0.023
11 | NUDT1 (UniProt P36639) | 0.159 | 0.145 | 1.01 (active) | -0.129 | -0.026 | 0.033 | -0.073 | -0.091 | 0.791 | 0.572 | 0.018
12 | NCAPD2 (UniProt Q15021) | -0.109 | -0.075 | -0.149 | -0.045 | 0.084 | 0.058 | 0.078 | 0.135 | 0.014 | -0.002 | 0.031
13 | MPP1 (UniProt Q00013) | -0.083 | -0.015 | -0.159 | -0.067 | 0.047 | 0.093 | 0.036 | 0.022 | 0.027 | -0.059 | 0.056
14 | MRPS35 (UniProt P82673) | 0.035 | -0.07 | -0.082 | 0.012 | -0.027 | 0.088 | -0.011 | -0.119 | -0.033 | -0.03 | 0.036
15 | NIPSNAP2 (UniProt O75323) | -0.084 | -0.047 | -0.004 | -0.033 | 0.027 | -0.016 | -0.021 | -0.039 | -0.179 | 0.023 | 0.092
16 | MSH6 (UniProt P52701) | -0.033 | -0.091 | -0.213 | -0.191 | 0.229 | 0.273 | 0.347 | 0.14 | -0.169 | 0.097 | -0.053
17 | NDFIP1 (UniProt Q9BT67) | 0.104 | -0.16 | -0.029 | -0.249 | -0.291 | -0.051 | 0.025 | 0.27 | 0.352 | 0.007 | -0.003
18 | PAK1 isoform 2 (UniProt Q13153) | -0.067 | 0.051 | 0.012 | -0.083 | 0.021 | 0.096 | -0.033 | 0.043 | -0.068 | -0.032 | -0.02
19 | NMT2 (UniProt O60551) | 0 | -0.089 | -0.168 | -0.164 | -0.004 | -0.049 | 0.007 | -0.028 | -0.017 | -0.491 (active) | 0.023
20 | NOP2 isoform 4 (UniProt P46087) | 0.205 | 0.241 | 0.408 | 0.3 | -0.163 | 0.014 | -0.04 | 0.288 | 0.344 | -0.095 | 0.147
21 | MKRN2 (UniProt Q9H000) | -0.007 | 0 | 0.094 | -0.044 | 0.104 | 0.228 | 0.042 | 0.047 | 0.052 | -0.129 | -0.038
22 | MRPS26 (UniProt Q9BYN8) | -0.067 | -0.022 | -0.088 | 0.092 | 0.022 | 0.171 | -0.04 | -0.044 | -0.039 | 0 | 0.078
23 | NUP160 (UniProt Q12769) | 0.031 | -0.058 | -0.066 | -0.062 | 0.008 | 0.05 | 0.018 | 0.075 | 0.021 | -0.09 | 0.03
24 | NQO1 (UniProt P15559) | -0.032 | 0.039 | -0.018 | -0.034 | -0.013 | -0.024 | 0.009 | -0.058 | -0.149 | 0.068 | -0.101
25 | NFE2 (UniProt Q16621) | 0.035 | -0.049 | -0.091 | -0.062 | -0.024 | 0.055 | 0.04 | 0.145 | -0.037 | 0.006 | -0.055
